Measurements: PubChem BioAssay (NCI)
About 83,000 compounds went through this panel and 20% of them were active in at least one assay; those are over-represented in the sample as a whole.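 Step 1: grow cells in 96-well plates. Step 2: add test compound at a single concentration. Step 3: incubate 48 h. Step 4: record percent growth.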 Active and inactive are the calls of the source. Rule for the calls: active = growth percent below 10; inactive = the rest.

Columns and labels:
Assay in all cases: NCI-60 one-dose screen, 48 h (100 = growth as untreated, 0 = no growth, -100 = all killed)
Settings in all cases: 10 µM unless noted
HCT-15 colon = tested on: HCT-15 colon
HT29 colon = tested on: HT29 colon
SNB-19 CNS = tested on: SNB-19 CNS
U251 CNS = tested on: U251 CNS
PC-3 prostate = tested on: PC-3 prostate
SK-MEL-5 melanoma = tested on: SK-MEL-5 melanoma
UACC-62 melanoma = tested on: UACC-62 melanoma
LOX IMVI melanoma = tested on: LOX IMVI melanoma
SK-MEL-28 melanoma = tested on: SK-MEL-28 melanoma

Measured: growth

C=C1CCC2C(C)(CO)C(O)CCC2(C)C1CC(NCc1ccccc1)C1=CCOC1=O (stereo unspecified)
inactive: HCT-15 colon 105% | HT29 colon 99.6% | SNB-19 CNS 101% | U251 CNS 96.2% | PC-3 prostate 101% | SK-MEL-5 melanoma 113% | UACC-62 melanoma 94.5% | LOX IMVI melanoma 97.5% | SK-MEL-28 melanoma 101%

Cc1cc(C)n(-c2nnc3n2N=C(c2ccc(-c4ccccc4)cc2)CS3)n1
active: HT29 colon 6.89%
inactive: HCT-15 colon 36% | SNB-19 CNS 66.9% | U251 CNS 37.3% | PC-3 prostate 36.4% | SK-MEL-5 melanoma 28.2% | UACC-62 melanoma 40.5% | LOX IMVI melanoma 35.2% | SK-MEL-28 melanoma 52.7%

COc1ccc(C2=C(c3cc(OC)c(OC)c(OC)c3)C(=O)CC2)cc1
active: HT29 colon -5.43% | SK-MEL-5 melanoma -33.6%
inactive: HCT-15 colon 24.2% | SNB-19 CNS 35.1% | U251 CNS 21.7% | PC-3 prostate 38.3% | UACC-62 melanoma 32.7% | LOX IMVI melanoma 19.6% | SK-MEL-28 melanoma 47.7%

NC1=NC(SCc2ccccc2CCl)c2ncn(Cc3ccccc3CCl)c2N1 (stereo unspecified)
inactive: HCT-15 colon 76.5% | HT29 colon 14.4% | SNB-19 CNS 74.7% | U251 CNS 36.8% | PC-3 prostate 78.6% | SK-MEL-5 melanoma 48.4% | UACC-62 melanoma 34.2% | SK-MEL-28 melanoma 65.2%
active: LOX IMVI melanoma -80.2%

COc1ccc(-c2ccc(C)n2-c2ccc(-c3nc4ccccc4s3)cc2)cc1
inactive: HCT-15 colon 96.5% | HT29 colon 92% | SNB-19 CNS 91.9% | U251 CNS 90% | PC-3 prostate 91.6% | SK-MEL-5 melanoma 102% | UACC-62 melanoma 86.1% | LOX IMVI melanoma 88.3% | SK-MEL-28 melanoma 113%

Cc1ccc2[nH]c(=O)c3c(c2c1)Oc1ncn2nc(-c4ccco4)nc2c1C3c1ccc(Cl)cc1 (stereo unspecified)
inactive: HCT-15 colon 91.6% | HT29 colon 101% | SNB-19 CNS 88.2% | U251 CNS 97.7% | PC-3 prostate 93.7% | SK-MEL-5 melanoma 99% | UACC-62 melanoma 101% | LOX IMVI melanoma 90.4% | SK-MEL-28 melanoma 103%

Oc1ccc2cc(Br)ccc2c1-c1c(O)ccc2cc(Br)ccc12
inactive: HCT-15 colon 67.7% | HT29 colon 11.2% | SNB-19 CNS 78.3% | U251 CNS 65% | PC-3 prostate 42.1% | SK-MEL-5 melanoma 72.8% | UACC-62 melanoma 61.4% | LOX IMVI melanoma 61.8% | SK-MEL-28 melanoma 65.5%

COc1ccc(NC(=O)c2cc(OC)c(OC)c(OC)c2)cc1O
inactive: HCT-15 colon 35% | HT29 colon 10.7% | SNB-19 CNS 52.1% | U251 CNS 40.4% | PC-3 prostate 25.9% | SK-MEL-5 melanoma 22.8% | UACC-62 melanoma 30.8% | LOX IMVI melanoma 43.3% | SK-MEL-28 melanoma 56%

O=C(NCCNc1nccc(-n2ccc3cccnc32)n1)c1ccc(C(F)(F)F)cc1
inactive: HCT-15 colon 104% | HT29 colon 113% | SNB-19 CNS 104% | U251 CNS 99.8% | PC-3 prostate 102% | SK-MEL-5 melanoma 101% | UACC-62 melanoma 94.6% | LOX IMVI melanoma 99.4% | SK-MEL-28 melanoma 105%

CCOC(=O)c1cn2c3c(cc(C)cc3c1=O)C(=O)/C(=C/c1ccccc1)C2
inactive: HCT-15 colon 109% | HT29 colon 105% | SNB-19 CNS 84.4% | U251 CNS 83.3% | PC-3 prostate 99% | SK-MEL-5 melanoma 91.3% | UACC-62 melanoma 68.1% | LOX IMVI melanoma 94.5% | SK-MEL-28 melanoma 93.8%

N=c1ccc2nc3ccc(N)cc3sc-2c1
active: SNB-19 CNS 4.78% | U251 CNS 6.47% | PC-3 prostate 7.2% | SK-MEL-5 melanoma -80.3% | LOX IMVI melanoma 3.98%
inactive: HCT-15 colon 27.3% | HT29 colon 41.3% | UACC-62 melanoma 16.4% | SK-MEL-28 melanoma 57.1%

Cc1ccc(-c2nc(C#N)c(S(=O)(=O)n3nc(-c4ccccc4)cc3N)o2)cc1
inactive: HCT-15 colon 67.6% | HT29 colon 56% | SNB-19 CNS 93.7% | U251 CNS 96.7% | PC-3 prostate 101% | SK-MEL-5 melanoma 99.8% | UACC-62 melanoma 94.3% | LOX IMVI melanoma 28% | SK-MEL-28 melanoma 108%

Cn1c(=O)cc(NC(=O)CN2CCN(c3cc4c(cc3F)c(=O)c(C(=O)O)cn4C3CC3)CC2)[nH]c1=O
inactive: HCT-15 colon 99% | HT29 colon 103% | SNB-19 CNS 98.4% | U251 CNS 101% | PC-3 prostate 95.2% | SK-MEL-5 melanoma 101% | UACC-62 melanoma 96.3% | LOX IMVI melanoma 99.5% | SK-MEL-28 melanoma 107%

COc1ccc(-n2c(=O)sc3c(Cl)nc(C)nc32)c(OC)c1
inactive: HCT-15 colon 61.3% | HT29 colon 74.1% | SNB-19 CNS 49.6% | U251 CNS 51.6% | PC-3 prostate 85.2% | SK-MEL-5 melanoma 98.1% | UACC-62 melanoma 78.4% | LOX IMVI melanoma 29.1% | SK-MEL-28 melanoma 83.3%

Fc1ccc(-c2nc(-c3nc4ncccc4[nH]3)cc3c2[nH]c2ccccc23)cc1F
inactive: HCT-15 colon 54.7% | HT29 colon 39.1% | SNB-19 CNS 102% | U251 CNS 81.9% | PC-3 prostate 73.3% | SK-MEL-5 melanoma 28.3% | UACC-62 melanoma 79.9% | LOX IMVI melanoma 48.5% | SK-MEL-28 melanoma 94%

COc1ccc(-c2c(N)n[nH]c2-c2cc3c(c(OC)c2OC)OCO3)cc1
inactive: HCT-15 colon 101% | HT29 colon 103% | SNB-19 CNS 104% | U251 CNS 94.1% | PC-3 prostate 101% | SK-MEL-5 melanoma 110% | UACC-62 melanoma 82.9% | LOX IMVI melanoma 95% | SK-MEL-28 melanoma 104%

CC(=O)c1cc2c(N)c(C(=O)Nc3cccc4c3OCCO4)sc2nc1C
inactive: HCT-15 colon 97.3% | HT29 colon 103% | SNB-19 CNS 93.2% | U251 CNS 99.4% | PC-3 prostate 91.4% | SK-MEL-5 melanoma 95.3% | UACC-62 melanoma 67.8% | LOX IMVI melanoma 97.5% | SK-MEL-28 melanoma 94%

O=C(C1=Cc2cc3ccccc3n2Cc2cnnn21)c1ccccc1
active: HT29 colon 7.8%
inactive: HCT-15 colon 38.6% | SNB-19 CNS 32.2% | U251 CNS 32.6% | PC-3 prostate 47.7% | SK-MEL-5 melanoma 45.8% | UACC-62 melanoma 44.4% | LOX IMVI melanoma 49.8% | SK-MEL-28 melanoma 64.8%

Cc1nc2c3c(ncn2n1)Oc1c(c(=O)[nH]c2ccccc12)C3c1ccc(Cl)cc1 (stereo unspecified)
inactive: HCT-15 colon 99.6% | HT29 colon 102% | SNB-19 CNS 92% | U251 CNS 94.1% | PC-3 prostate 83.4% | SK-MEL-5 melanoma 94.8% | UACC-62 melanoma 90.6% | LOX IMVI melanoma 91.1% | SK-MEL-28 melanoma 110%

O=[N+]([O-])c1ccc(Sc2ncccn2)c([N+](=O)[O-])c1
inactive: HCT-15 colon 38.9% | HT29 colon 62.2% | SNB-19 CNS 99.3% | U251 CNS 78.6% | PC-3 prostate 32.9% | SK-MEL-5 melanoma 76.7% | UACC-62 melanoma 60.7% | LOX IMVI melanoma 68.1% | SK-MEL-28 melanoma 71.9%

CCN(CC)CCOC(=O)C(c1ccccc1)(c1ccccc1)C(C)C
inactive: HCT-15 colon 95.9% | HT29 colon 61.4% | SNB-19 CNS 97.1% | U251 CNS 87.2% | PC-3 prostate 69% | SK-MEL-5 melanoma 90.6% | UACC-62 melanoma 100% | LOX IMVI melanoma 71.5% | SK-MEL-28 melanoma 106%

COc1cc(-c2nn(C(=O)NS(=O)(=O)c3ccccc3)cc2-c2ccncc2)ccc1Cl
inactive: HCT-15 colon 97.9% | HT29 colon 53.9% | SNB-19 CNS 95.3% | U251 CNS 81.6% | PC-3 prostate 78.2% | SK-MEL-5 melanoma 95.6% | UACC-62 melanoma 66.7% | LOX IMVI melanoma 71.5% | SK-MEL-28 melanoma 91.8%

CCCCCCCCCCCCCCCCCCNC(=O)[C@H]1CSC(c2ccc(OC)cc2O)N1 (stereo partly specified)
inactive: HCT-15 colon 80.7% | HT29 colon 45.3% | SNB-19 CNS 81.2% | U251 CNS 63.9% | PC-3 prostate 69.7% | SK-MEL-5 melanoma 93.1% | UACC-62 melanoma 74.9% | LOX IMVI melanoma 62.4% | SK-MEL-28 melanoma 50.5%

C=CCn1cc(-c2nc3ccccc3s2)c2cc(-c3ccc4c5c(cccc35)C(=O)N(CCN3CCNCC3)C4=O)ccc21
inactive: HCT-15 colon 16.1% | HT29 colon 11% | SNB-19 CNS 90% | U251 CNS 95.2% | PC-3 prostate 65.2% | SK-MEL-5 melanoma 99.1% | UACC-62 melanoma 93.6% | LOX IMVI melanoma 77.6% | SK-MEL-28 melanoma 107%

CN(C)CC(C(=O)c1ccccc1)c1ccccc1 (stereo unspecified)
inactive: SNB-19 CNS 84.4% | U251 CNS 59.8% | PC-3 prostate 38.3% | SK-MEL-5 melanoma 64.2% | UACC-62 melanoma 34.8% | SK-MEL-28 melanoma 61%
active: HCT-15 colon -37.7% | HT29 colon -17.4% | LOX IMVI melanoma 3.08%

Cc1cc(N/N=C/c2nc(-c3ccccc3)oc2C)c2cc(Br)ccc2n1
active: LOX IMVI melanoma -31.7%
inactive: HCT-15 colon 43.6% | HT29 colon 65.6% | SNB-19 CNS 91.2% | U251 CNS 38.5% | PC-3 prostate 79.5% | SK-MEL-5 melanoma 103% | UACC-62 melanoma 88.3% | SK-MEL-28 melanoma 26%

CN(C)CCOC(=O)Nc1ccccc1Cl
inactive: HCT-15 colon 103% | HT29 colon 110% | SNB-19 CNS 104% | U251 CNS 108% | PC-3 prostate 93.5% | SK-MEL-5 melanoma 104% | UACC-62 melanoma 110% | LOX IMVI melanoma 101% | SK-MEL-28 melanoma 115%

Cc1ccc(S(=O)(=O)NCCNc2cc(-c3cn(C(C)(C)C)nc3-c3cccc(O)c3)ccn2)cc1
inactive: HCT-15 colon 31.1% | HT29 colon 17.2% | SNB-19 CNS 84.4% | U251 CNS 62.9% | PC-3 prostate 46.7% | SK-MEL-5 melanoma 30.9% | UACC-62 melanoma 77% | LOX IMVI melanoma 47.4% | SK-MEL-28 melanoma 57.7%

CC(C)CSc1nc(NN)c(C#N)c(-c2ccc(F)cc2)n1
inactive: HCT-15 colon 46.9% | HT29 colon 103% | SNB-19 CNS 60.8% | U251 CNS 60.2% | PC-3 prostate 56.7% | SK-MEL-5 melanoma 50.3% | UACC-62 melanoma 56% | LOX IMVI melanoma 54.4% | SK-MEL-28 melanoma 85%
